PubChem BioAssay
For some assays here: Potency and affinity values are given separately. Calls of active or inactive are those of the source. Unless noted, no rule for the calls is given here.

Key:
[1] = antimalarial activity against Dd2 strain (AID 2302;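 active = growth inhibition above 50% at the single 2 µM test dose, taken to imply half-maximal potency below 2 µM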;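 also: 0% = DMSO untreated growth and 100% = chloroquine plus artemisinin killed control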); details: P. falciparum Dd2 in RBCs, LDH growth readout, 72 h; at 2 µM; stronger effect = higher value
[2] = human hepatoma cell viability loss – ATP luminescence, cytotoxicity control for P. falciparum antimalarial project, primary screen (AID 2303;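 active = inhibition above 50%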;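 also: 0% = DMSO wells and 100% = digitonin-killed cells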); details: HepG2 viability, 24-48 h, at 10 µM, stronger effect = higher value
[3] = molecular target: L-lactate dehydrogenase (Plasmodium falciparum (isolate CDC / Honduras)) (UniProt Q27743); assay: PfLDH activity inhibition – cell lysate, 3D7 strain, counter-screen for P. falciparum growth inhibition project (AID 2304);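 also: 0% = vehicle and 100% = reference inhibitor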; details: P. falciparum 3D7 crude extract, LDH APAD/NBT absorbance; at 2 µM; stronger effect = higher value
L-lactate dehydrogenase (Plasmodium falciparum (isolate CDC / Honduras)), sequence (Q27743 whole entry, looked up): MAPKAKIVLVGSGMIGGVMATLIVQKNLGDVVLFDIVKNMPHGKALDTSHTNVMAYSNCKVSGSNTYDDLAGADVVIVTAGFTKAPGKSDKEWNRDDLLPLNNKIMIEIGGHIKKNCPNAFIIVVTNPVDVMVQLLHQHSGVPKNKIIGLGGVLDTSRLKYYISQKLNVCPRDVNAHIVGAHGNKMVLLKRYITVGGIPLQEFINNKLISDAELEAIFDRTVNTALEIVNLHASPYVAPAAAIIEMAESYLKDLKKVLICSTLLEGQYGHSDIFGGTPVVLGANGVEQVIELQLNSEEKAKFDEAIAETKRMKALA

[4] = inhibition of 3D7 malaria parasite growth – strain 3D7 (AID 2306);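 also: 0% = DMSO wells and 100% = chloroquine plus artemisinin control wells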; details: P. falciparum 3D7 erythrocytic growth, LDH absorbance, 72 h; at 2 µM; stronger effect = higher value
[5] = molecular target: Calcium-dependent protein kinase 1 (Plasmodium falciparum (isolate 3D7)) (UniProt P62344); assay: PfCDPK1 kinase inhibitors, biochemical, TCAMS library (AID 1159585; cut-off not given, nearly all actives have IC50 up to about 0.98 µM;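 also: inhibitors leave more ATP so luminescence rises with inhibition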); details: recombinant PfCDPK1, Kinase-Glo ATP depletion luminescence
Calcium-dependent protein kinase 1 (Plasmodium falciparum (isolate 3D7)), sequence (P62344 whole entry, looked up): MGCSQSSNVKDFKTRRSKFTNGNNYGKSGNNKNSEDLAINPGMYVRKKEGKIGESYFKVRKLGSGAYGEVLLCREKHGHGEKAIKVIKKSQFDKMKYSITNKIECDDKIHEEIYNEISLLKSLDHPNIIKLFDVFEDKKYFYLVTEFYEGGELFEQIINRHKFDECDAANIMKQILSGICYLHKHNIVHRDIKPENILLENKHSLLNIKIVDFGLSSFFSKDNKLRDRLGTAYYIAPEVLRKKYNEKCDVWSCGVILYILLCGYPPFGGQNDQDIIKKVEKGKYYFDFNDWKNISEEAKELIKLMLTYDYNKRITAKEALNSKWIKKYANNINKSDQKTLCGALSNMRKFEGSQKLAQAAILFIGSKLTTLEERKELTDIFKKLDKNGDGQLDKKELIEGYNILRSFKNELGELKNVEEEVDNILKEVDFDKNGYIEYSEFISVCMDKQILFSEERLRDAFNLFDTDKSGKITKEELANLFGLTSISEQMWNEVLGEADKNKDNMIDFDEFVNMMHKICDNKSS

[6] = molecular target: Plasmodium falciparum protein kinase 6 (PK6, PF3D7_1337100) (UniProt Q8IDW1); assay: PfPK6 kinase inhibitors, biochemical, TCAMS library (AID 1159586); details: recombinant PfPK6, Kinase-Glo ATP depletion luminescence
Plasmodium falciparum protein kinase 6 (PK6, PF3D7_1337100), sequence (Q8IDW1 1-305): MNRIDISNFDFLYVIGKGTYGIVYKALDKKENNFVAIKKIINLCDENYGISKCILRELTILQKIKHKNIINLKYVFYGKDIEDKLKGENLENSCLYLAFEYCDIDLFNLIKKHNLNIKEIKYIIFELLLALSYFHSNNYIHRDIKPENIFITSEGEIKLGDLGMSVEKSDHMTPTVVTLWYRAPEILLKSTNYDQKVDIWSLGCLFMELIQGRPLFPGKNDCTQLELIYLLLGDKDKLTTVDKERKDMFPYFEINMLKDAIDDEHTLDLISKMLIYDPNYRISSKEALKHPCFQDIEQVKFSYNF

[7] = molecular target: Protein kinase 7 (PK7), Plasmodium falciparum 3D7 (PF3D7_0213400) (UniProt Q7YTF7); assay: inhibition of Plasmodium PK7 catalytic activity – biochemical, TCAMS antimalarial set, Kinase-Glo luminescence (AID 1159587); details: recombinant PfPK7, Kinase-Glo ATP depletion luminescence
Protein kinase 7 (PK7), Plasmodium falciparum 3D7 (PF3D7_0213400), sequence (Q7YTF7 1-343): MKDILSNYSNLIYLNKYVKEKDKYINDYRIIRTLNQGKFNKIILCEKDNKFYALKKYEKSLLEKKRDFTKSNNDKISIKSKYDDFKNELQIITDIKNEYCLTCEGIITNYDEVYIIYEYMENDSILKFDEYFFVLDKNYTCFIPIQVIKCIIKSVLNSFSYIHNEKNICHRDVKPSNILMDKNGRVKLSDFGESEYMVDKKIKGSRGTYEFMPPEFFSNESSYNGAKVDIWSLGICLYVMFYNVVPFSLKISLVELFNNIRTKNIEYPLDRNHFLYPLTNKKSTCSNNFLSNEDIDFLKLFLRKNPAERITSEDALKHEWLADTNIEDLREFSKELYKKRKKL

[8] = molecular target: Calcium-dependent protein kinase 4 (Plasmodium falciparum (isolate 3D7)) (UniProt Q8IBS5); assay: PfCDPK4 kinase inhibitors, biochemical, TCAMS library (AID 1159588; cut-off not given, nearly all actives have IC50 up to about 0.91 µM); details: recombinant PfCDPK4, Kinase-Glo ATP depletion luminescence
Calcium-dependent protein kinase 4 (Plasmodium falciparum (isolate 3D7)), sequence (Q8IBS5 whole entry, looked up): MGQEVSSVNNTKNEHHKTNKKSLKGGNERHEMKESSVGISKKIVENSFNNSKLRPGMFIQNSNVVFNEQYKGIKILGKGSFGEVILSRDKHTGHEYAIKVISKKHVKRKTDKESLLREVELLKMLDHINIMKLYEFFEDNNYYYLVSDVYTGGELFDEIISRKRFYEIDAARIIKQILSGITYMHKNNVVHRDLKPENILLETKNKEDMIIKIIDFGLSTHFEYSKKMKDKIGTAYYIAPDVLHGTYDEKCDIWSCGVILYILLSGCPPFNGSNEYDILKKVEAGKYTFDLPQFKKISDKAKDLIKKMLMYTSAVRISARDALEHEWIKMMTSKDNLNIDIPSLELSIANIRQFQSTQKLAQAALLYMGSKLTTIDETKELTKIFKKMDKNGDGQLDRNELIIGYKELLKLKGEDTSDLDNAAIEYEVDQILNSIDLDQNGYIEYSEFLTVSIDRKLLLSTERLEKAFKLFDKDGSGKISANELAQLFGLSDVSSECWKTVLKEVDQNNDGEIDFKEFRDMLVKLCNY

OC(CNc1ccnc(Nc2ccccc2)n1)c1cccc(C(F)(F)F)c1 (stereo not given)
active: growth inhibition [1] 61% | growth inhibition [4] 100%
inactive: inhibition [2] 16% | inhibition [3] -2% | outcome [5] | outcome [6] | outcome [7] | outcome [8]

O=C(NCCCCCN1CCC(c2c[nH]c3ccccc23)CC1)Nc1ccc(Br)cc1
active: growth inhibition [4] 91%
inactive: growth inhibition [1] -4% | inhibition [2] 24% | inhibition [3] 1% | outcome [5] | outcome [6] | outcome [7] | outcome [8]

Cc1nc(-c2nc(NCCc3c(C)noc3C)ncc2-c2ccsc2)sc1C
active: growth inhibition [1] 85% | growth inhibition [4] 87%
inactive: inhibition [2] 12% | inhibition [3] -2% | outcome [5] | outcome [6] | outcome [7] | outcome [8]

O=S(=O)(NCCN1CCCC1)c1ccc(-c2ccc(CNCc3ccc(F)cc3)cc2)cc1F
active: growth inhibition [4] 82%
inactive: growth inhibition [1] 21% | inhibition [2] 40% | inhibition [3] 2% | outcome [5] | outcome [6] | outcome [7] | outcome [8]

O=C(CCc1ccccc1)N[C@H](Cc1c[nH]c2ccccc12)C(=O)N1CCC(NCc2ccc3c(c2)Cc2ccccc2-3)CC1
inactive: growth inhibition [1] 8% | inhibition [3] -6% | outcome [5] | outcome [6] | outcome [7] | outcome [8]
active: inhibition [2] 53% | growth inhibition [4] 92%

CCc1cccc(NC(=O)/C=C/c2ccc3c(c2)CN(C)CC3)c1
active: growth inhibition [1] 91% | growth inhibition [4] 94%
inactive: inhibition [2] 8% | inhibition [3] -1% | outcome [5] | outcome [6] | outcome [7] | outcome [8]

CCCC1N=C(N)N=C(N)N1c1cccc(C(F)(F)F)c1 (stereo not given)
active: growth inhibition [4] 95%
inactive: growth inhibition [1] 7% | inhibition [2] 22% | inhibition [3] 5% | outcome [5] | outcome [6] | outcome [7] | outcome [8]

COc1cc2nc(NCCc3ccccc3)nc(NCCCc3ccccc3)c2cc1OC
active: growth inhibition [1] 101% | growth inhibition [4] 101%
inactive: inhibition [2] 21% | inhibition [3] 2% | outcome [5] | outcome [6] | outcome [7] | outcome [8]

CN1CCC(OC(=O)c2cc3cc(-c4ccccc4)ccc3n2S(=O)(=O)c2ccccc2)CC1
active: growth inhibition [4] 88%
inactive: growth inhibition [1] 10% | inhibition [2] 31% | inhibition [3] -5% | outcome [5] | outcome [6] | outcome [7] | outcome [8]

CC(C)COc1cc(C(=O)Nc2cnc3ccccc3c2)ccc1[N+](=O)[O-]
inactive: inhibition [2] 19% | inhibition [3] -1% | outcome [5] | outcome [6] | outcome [7] | outcome [8]
active: growth inhibition [1] 56% | growth inhibition [4] 97%

Nc1cc(-c2ccc(Br)cc2O)nc2ccccc12
active: growth inhibition [1] 50% | growth inhibition [4] 100%
inactive: inhibition [2] 23% | inhibition [3] 0% | outcome [5] | outcome [6] | outcome [7] | outcome [8]

CC(C)CNCc1ccc(-c2ccccc2CN(C(=O)NCCc2ccccc2)C2CCN(Cc3ccccc3)CC2)cc1
active: growth inhibition [1] 94% | inhibition [2] 89% | growth inhibition [4] 98%
inactive: inhibition [3] 2% | outcome [5] | outcome [6] | outcome [7] | outcome [8]

CN1CCN(c2ccc(Nc3c(C(N)=O)cnc4cc(-c5ccoc5)ccc34)cc2C(F)(F)F)CC1
inactive: inhibition [2] 13% | inhibition [3] -9% | outcome [5] | outcome [6] | outcome [7] | outcome [8]
active: growth inhibition [1] 97% | growth inhibition [4] 100%

O=S(=O)(Nc1cccc(CCN2CCCCC2CCN2CCCC2)c1)c1ccc(-c2ccccc2)cc1 (stereo not given)
active: growth inhibition [4] 99%
inactive: growth inhibition [1] 5% | inhibition [2] 31% | inhibition [3] 0% | outcome [5] | outcome [6] | outcome [7] | outcome [8]

CCCCC1=CC2C(=O)C(C(=O)OC)=CN=C2C=C1OCc1ccccc1 (stereo not given)
active: growth inhibition [1] 98% | growth inhibition [4] 99%
inactive: inhibition [2] 7% | inhibition [3] 2% | outcome [5] | outcome [6] | outcome [7] | outcome [8]

CCC1(CC)C(=O)N=C(N2CCCCC2)N(C)C1=O
active: growth inhibition [1] 66% | growth inhibition [4] 89%
inactive: inhibition [2] -4% | inhibition [3] 1% | outcome [5] | outcome [6] | outcome [7] | outcome [8]

CN1CCCC1CCOc1ccc2c(c1)N(C(=O)Nc1cc(Br)cc(C(F)(F)F)c1)CC2 (stereo not given)
inactive: inhibition [2] 13% | inhibition [3] -6% | outcome [5] | outcome [6] | outcome [7] | outcome [8]
active: growth inhibition [1] 97% | growth inhibition [4] 102%

CC(C)C[C@H](NC(=O)c1cc2ccccc2s1)C(=O)N[C@H]1CCN(Cc2ccc(I)c(OC3CCN(C)C3)c2)C1 (stereo not given in full)
inactive: inhibition [3] 4% | outcome [5] | outcome [6] | outcome [7] | outcome [8]
active: growth inhibition [1] 95% | inhibition [2] 99% | growth inhibition [4] 100%

NC(N)=NCCCCN(Cc1ccccc1)c1ccccc1
active: growth inhibition [1] 98% | growth inhibition [4] 100%
inactive: inhibition [2] -4% | inhibition [3] -4% | outcome [5] | outcome [6] | outcome [7] | outcome [8]

COc1ccc(CCNCCCCCNCCCc2ccc(Cl)cc2)cc1OC
inactive: growth inhibition [1] 2% | inhibition [2] 24% | inhibition [3] 2% | outcome [5] | outcome [6] | outcome [7] | outcome [8]
active: growth inhibition [4] 101%

Oc1ccc(CCNCCCCCCNCCc2ccc(Cl)c3ccccc23)cc1O
active: growth inhibition [4] 99%
inactive: growth inhibition [1] 1% | inhibition [2] 22% | inhibition [3] -4% | outcome [5] | outcome [6] | outcome [7] | outcome [8]

COc1ccc(-c2ccc(NC(=O)c3cccc(F)c3)cc2)cc1CNC(C)C
active: growth inhibition [4] 97%
inactive: growth inhibition [1] 14% | inhibition [2] 17% | inhibition [3] -2% | outcome [5] | outcome [6] | outcome [7] | outcome [8]

CC(O)C1CCCCN1C(=O)c1ccc(-c2ccc(-c3nc4ccc(F)cc4[nH]3)cc2)cc1 (stereo not given)
inactive: inhibition [2] 43% | inhibition [3] -3% | outcome [5] | outcome [6] | outcome [7] | outcome [8]
active: growth inhibition [1] 99% | growth inhibition [4] 101%

COc1cc(F)c2ncc(Cl)c([C@@H](O)CN3CCC(NCc4ccc5c(n4)NC(=O)CO5)CC3)c2c1
inactive: inhibition [2] 12% | inhibition [3] 1% | outcome [5] | outcome [6] | outcome [7] | outcome [8]
active: growth inhibition [1] 100% | growth inhibition [4] 101%

Oc1ccc(CN2CCC(NCc3cccc4ccccc34)CC2)cc1
inactive: growth inhibition [1] 8% | inhibition [2] 8% | inhibition [3] -3% | outcome [5] | outcome [6] | outcome [7] | outcome [8]
active: growth inhibition [4] 97%

CCN(CC)CCN(Cc1ccc(-c2ccc(C(F)(F)F)cc2)cc1)C(=O)Cn1c(CCc2ccc(F)c(F)c2F)nc(=O)c2cccnc21
active: growth inhibition [4] 89%
inactive: growth inhibition [1] 20% | inhibition [2] 29% | inhibition [3] -3% | outcome [5] | outcome [6] | outcome [7] | outcome [8]

O=C(NCc1ccc(Cl)cc1)c1ccc(C(=O)NCC2CCCN2CC2CCCCC2)cc1 (stereo not given)
active: growth inhibition [4] 97%
inactive: growth inhibition [1] 10% | inhibition [2] 21% | inhibition [3] -11% | outcome [5] | outcome [6] | outcome [7] | outcome [8]

CCOc1cc(C(=O)Nc2ccc(-c3nc4ccccc4[nH]3)cc2)cc(OCC)c1OCC
active: growth inhibition [1] 94% | growth inhibition [4] 100%
inactive: inhibition [2] 42% | inhibition [3] -2% | outcome [5] | outcome [6] | outcome [7] | outcome [8]

N#Cc1cccc(C(=O)Nc2cccc(-c3ccc(CN4CCCC4)cc3)c2)c1
inactive: growth inhibition [1] 42% | inhibition [2] 11% | inhibition [3] 1% | outcome [5] | outcome [6] | outcome [7] | outcome [8]
active: growth inhibition [4] 98%

O=[N+]([O-])c1ccc(-n2nc(Cc3ccccc3)n(Cc3cccc(F)c3)c2=S)c(C(F)(F)F)c1
active: growth inhibition [1] 100% | growth inhibition [4] 101%
inactive: inhibition [2] 4% | inhibition [3] -3% | outcome [5] | outcome [6] | outcome [7] | outcome [8]

O=C1OC(c2ccccc2)(c2ccccc2)CN1C1CCN(Cc2ccc(O)c(Cl)c2)C1 (stereo not given)
active: growth inhibition [1] 93% | growth inhibition [4] 100%
inactive: inhibition [2] 10% | inhibition [3] 3% | outcome [5] | outcome [6] | outcome [7] | outcome [8]

CC1CN(Cc2ccc(-c3ccc(-c4nc5ccccc5[nH]4)cc3)cc2)CC(C)O1 (stereo not given)
inactive: inhibition [2] 48% | inhibition [3] 3% | outcome [5] | outcome [6] | outcome [7] | outcome [8]
active: growth inhibition [1] 96% | growth inhibition [4] 98%

CN(C)C1CCN(CC#Cc2cc3ncnc(Nc4ccc(OCc5cccc(F)c5)c(Cl)c4)c3s2)CC1
inactive: growth inhibition [1] 5% | inhibition [2] 34% | inhibition [3] -5% | outcome [5] | outcome [6] | outcome [7] | outcome [8]
active: growth inhibition [4] 85%

COc1cccc(-c2[nH]c3ccccc3c2CN2CCC(c3c(C)cccc3C)CC2)c1
active: growth inhibition [4] 99%
inactive: growth inhibition [1] 24% | inhibition [2] 32% | inhibition [3] 3% | outcome [5] | outcome [6] | outcome [7] | outcome [8]

CC(C)c1cccc(OCC2CCN(c3ncc(C(=O)Nc4ccccc4)cc3Cl)CC2)c1
active: growth inhibition [1] 88% | growth inhibition [4] 89%
inactive: inhibition [2] 9% | inhibition [3] -2% | outcome [5] | outcome [6] | outcome [7] | outcome [8]

Cc1cc(N[C@@H](Cc2ccccc2)C(=O)NCCOc2ccccc2)nc(NCCc2ccccc2)n1
inactive: inhibition [2] 12% | inhibition [3] -1% | outcome [5] | outcome [6] | outcome [7] | outcome [8]
active: growth inhibition [1] 68% | growth inhibition [4] 101%

O=C(/C=C/c1ccc(Cl)c(Cl)c1)NC1CCN(Cc2ccc(O)cc2)C1 (stereo not given)
inactive: growth inhibition [1] 4% | inhibition [2] 15% | inhibition [3] -1% | outcome [5] | outcome [6] | outcome [7] | outcome [8]
active: growth inhibition [4] 97%

Cc1cc(=O)c(-c2ccc(OCc3ccc(OC(F)(F)F)cc3)cc2)c(C)[nH]1
inactive: inhibition [2] 3% | inhibition [3] 3% | outcome [5] | outcome [6] | outcome [7] | outcome [8]
active: growth inhibition [1] 92% | growth inhibition [4] 97%

Cc1cc(C(=O)CN2C(=O)NC3(CCCc4ccccc43)C2=O)c(C)n1Cc1ccco1 (stereo not given)
inactive: growth inhibition [1] -5% | inhibition [2] 11% | inhibition [3] 4% | outcome [5] | outcome [6] | outcome [7] | outcome [8]
active: growth inhibition [4] 90%

Cc1ccc(C(NC(=O)c2ccccc2)c2ccc3cccnc3c2O)cc1 (stereo not given)
active: growth inhibition [1] 72% | inhibition [2] 53% | growth inhibition [4] 92%
inactive: inhibition [3] 7% | outcome [5] | outcome [6] | outcome [7] | outcome [8]
